# PubChem BioAssay (Tox21)
# Values without a mark were called inactive. Activity calls are given as the source filed them. Calls follow the shape of the dose curve; as a rule, active = well fitted curve in the direction sought with a large enough effect in the repeat runs; inconclusive = weak or mixed curves; inactive = flat fitted curve, though single readings scatter.
# Test: qHTS assay to test for compound auto fluorescence at 590 nm (red) in HEK293 cell free culture (AID 720683)
# Conditions: cell-free medium autofluorescence, Ex540/Em590 red; series mostly up to 91.3 µM; fluorescence, % of fluorescent control: at the top concentration
# Procedure, shortened: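 Red-channel autofluorescence of compounds in culture medium (DMEM, 10% FBS), no cells, measured at 540/590 nm. Rose Bengal sodium is the reference fluorophore for equivalence.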
# % is scaled to controls: 0 for no effect and ±100 for the full control effect.
Structure (SMILES),"fluorescence, % of fluorescent control",outcome
COC(=O)C1CC(=O)C(C(=O)OC)CC1=O (stereo not drawn),0.0034% [at 3.72 µM],–
Oc1cn2c(n1)Nc1ccc(Cl)c(Cl)c1C2,–,inactive
COCCOCCOCCOCCOCCO,-0.0386%,–
O=C(c1ccc(O)cc1)c1ccc(O)c(O)c1O,0.0441%,–
O=C1O[C@@H]2[C@@H](O)[C@H](O)O[C@@H]2[C@H]1O,–,inactive
CC(=O)c1sc(C)nc1C,0.0473%,–
CC(=O)Nc1ccc(S(=O)(=O)Nc2ccc([N+](=O)[O-])cc2)cc1,0.842% [at 46 µM],–
CCOc1cc([N+](=O)[O-])c(OCC)cc1N1CCOCC1,0.128%,–

# Test: qHTS assay to test for compound auto fluorescence at 590 nm (red) in HepG2 cell free culture (AID 720684)
# Conditions: cell-free medium autofluorescence, red 540/590 nm; series mostly up to 91.3 µM; fluorescence, % of Rose Bengal: at the top concentration
# Procedure, shortened: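 Cell-free; medium MEM + 10% FBS; compound or DMSO added by pintool; read Ex 540/Em 590 nm; Rose Bengal sodium as red reference fluorophore.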
Structure (SMILES),"fluorescence, % of Rose Bengal",outcome
O=C(O)Cc1cn(-c2ccccc2)nc1-c1ccc(Cl)cc1,-0.0231% [at 46 µM],–
CCCCCCOC(=O)CC,-0.113%,–
O=C(O)c1cc(Cl)cc([N+](=O)[O-])c1Cl,0.0741%,–
Nc1nnc(-c2cccc(Cl)c2Cl)c(N)n1,0.0256% [at 46 µM],–
CC(C(=O)O)c1ccc2c(c1)CC(=O)c1ccccc1S2 (stereo not drawn),0.256% [at 46 µM],–
COCCOC(=O)C1=C(C)NC(C)=C(C(=O)OC(C)C)C1c1cccc([N+](=O)[O-])c1 (stereo not drawn),-0.0801% [at 46 µM],–
COc1ccc(-c2cc(=O)c3c(O)cc(O[C@@H]4O[C@H](CO[C@@H]5O[C@@H](C)[C@H](O)[C@@H](O)[C@H]5O)[C@@H](O)[C@H](O)[C@H]4O)cc3o2)cc1O,-0.0084% [at 46 µM],–
CC(=O)NCc1c(I)c(NC(C)=O)c(I)c(C(=O)O)c1I,-0.289% [at 46 µM],–
Cc1cccc(C)c1OCC(C)N (stereo not drawn),-0.225% [at 46 µM],–
CC(C)NCC(O)COc1ccc(COCCOC(C)C)cc1 (stereo not drawn),–,inactive
C[C@@H]1O[C@@H](O[C@@H]2[C@@H](O)[C@H](OCCc3ccc(O)c(O)c3)O[C@H](CO[C@@H]3O[C@H](CO)[C@@H](O)[C@H](O)[C@H]3O)[C@H]2OC(=O)/C=C/c2ccc(O)c(O)c2)[C@H](O)[C@H](O)[C@H]1O,0.0434%,–
CC(=O)/C=C/C1C(C)=CCC(C)C1(C)C (stereo not drawn),-0.151%,–
Brc1ccc(-c2ccccc2)cc1,0.293%,–
C=C(C)C(=O)OCCNC(C)(C)C,0.107%,–
C=COCCOCCOCCOC=C,0.0074%,–
CC(=O)CCCCn1c(=O)c2c(ncn2C)n(C)c1=O,-0.221% [at 18.6 µM],–
FC(F)(F)c1ccccc1-n1ccnc1,0.0052% [at 46 µM],–
C=Cc1ccccn1,-0.377%,–

Structure (SMILES),"fluorescence, % of Rose Bengal",outcome
CC(N)C(=O)OC(C)(C)Cc1ccc(Cl)cc1 (stereo not drawn),-0.11% [at 46 µM],–
CCO[Si](CCCS)(OCC)OCC,-0.148%,–
NS(=O)(=O)c1ccc(NC(=O)CCC(=O)O)cc1,0.0163% [at 46 µM],–
O=C(/N=N/C(=O)OCc1ccccc1)OCc1ccccc1,-0.0437%,–
CC(S)C(=O)NCC(=O)O (stereo not drawn),-0.102% [at 46 µM],–
C#CC(C)N(C)C(=O)Nc1ccc(Cl)cc1 (stereo not drawn),0.0884%,–
Nc1ccc([N+](=O)[O-])c(N)c1,0.0632%,–
CC(C)(C)NC(N)=O,0.102%,–
COC(=O)C1CC(=O)C(C(=O)OC)CC1=O (stereo not drawn),0.258% [at 3.72 µM],–
Oc1cn2c(n1)Nc1ccc(Cl)c(Cl)c1C2,–,inactive
CC1=CCC(C(C)C)=CC1,-0.251%,–
COCCOCCOCCOCCOCCO,-0.178%,–
O=C(c1ccc(O)cc1)c1ccc(O)c(O)c1O,-0.207%,–
O=C1O[C@@H]2[C@@H](O)[C@H](O)O[C@@H]2[C@H]1O,–,inactive
CC(=O)c1sc(C)nc1C,-0.118%,–
CC(=O)Nc1ccc(S(=O)(=O)Nc2ccc([N+](=O)[O-])cc2)cc1,0.43% [at 46 µM],–
CCOc1cc([N+](=O)[O-])c(OCC)cc1N1CCOCC1,0.0166%,–

# Test: qHTS assay to test for compound auto fluorescence at 460 nm (blue) in HepG2 cell free culture (AID 720685)
# Conditions: Cell-free culture medium, blue autofluorescence 405/460 nm; series mostly up to 91.3 µM; fluorescence, % of fluorescent control: at the top concentration
# Procedure, shortened: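 Cell-free plates of MEM plus 10% FBS received 23 nL compound or DMSO vehicle; blue-channel (405/460 nm) intensity scored against triamterene as reference fluorophore.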
Structure (SMILES),"fluorescence, % of fluorescent control",outcome
O=C(O)Cc1cn(-c2ccccc2)nc1-c1ccc(Cl)cc1,-0.137% [at 46 µM],–
CCCCCCOC(=O)CC,0.0695%,–
O=C(O)c1cc(Cl)cc([N+](=O)[O-])c1Cl,-0.106%,–
Nc1nnc(-c2cccc(Cl)c2Cl)c(N)n1,0.0002% [at 46 µM],–
CC(C(=O)O)c1ccc2c(c1)CC(=O)c1ccccc1S2 (stereo not drawn),0.111% [at 46 µM],–
COCCOC(=O)C1=C(C)NC(C)=C(C(=O)OC(C)C)C1c1cccc([N+](=O)[O-])c1 (stereo not drawn),-0.0476% [at 46 µM],–
COc1ccc(-c2cc(=O)c3c(O)cc(O[C@@H]4O[C@H](CO[C@@H]5O[C@@H](C)[C@H](O)[C@@H](O)[C@H]5O)[C@@H](O)[C@H](O)[C@H]4O)cc3o2)cc1O,-0.0277% [at 46 µM],–
CC(=O)NCc1c(I)c(NC(C)=O)c(I)c(C(=O)O)c1I,-0.0402% [at 46 µM],–
Cc1cccc(C)c1OCC(C)N (stereo not drawn),0.004% [at 46 µM],–
CC(C)NCC(O)COc1ccc(COCCOC(C)C)cc1 (stereo not drawn),–,inactive
C[C@@H]1O[C@@H](O[C@@H]2[C@@H](O)[C@H](OCCc3ccc(O)c(O)c3)O[C@H](CO[C@@H]3O[C@H](CO)[C@@H](O)[C@H](O)[C@H]3O)[C@H]2OC(=O)/C=C/c2ccc(O)c(O)c2)[C@H](O)[C@H](O)[C@H]1O,2.05%,–
CC(=O)/C=C/C1C(C)=CCC(C)C1(C)C (stereo not drawn),0.0655%,–
Brc1ccc(-c2ccccc2)cc1,0.0212%,–
C=C(C)C(=O)OCCNC(C)(C)C,0.173%,–
C=COCCOCCOCCOC=C,0.108%,–
CC(=O)CCCCn1c(=O)c2c(ncn2C)n(C)c1=O,0.0657% [at 18.6 µM],–
FC(F)(F)c1ccccc1-n1ccnc1,0.0106% [at 46 µM],–
C=Cc1ccccn1,-0.0775%,–

Structure (SMILES),"fluorescence, % of fluorescent control",outcome
CC(N)C(=O)OC(C)(C)Cc1ccc(Cl)cc1 (stereo not drawn),0.0019% [at 46 µM],–
CCO[Si](CCCS)(OCC)OCC,0.0354%,–
NS(=O)(=O)c1ccc(NC(=O)CCC(=O)O)cc1,0.0328% [at 46 µM],–
O=C(/N=N/C(=O)OCc1ccccc1)OCc1ccccc1,-0.0171%,–
CC(S)C(=O)NCC(=O)O (stereo not drawn),-0.0016% [at 46 µM],–
C#CC(C)N(C)C(=O)Nc1ccc(Cl)cc1 (stereo not drawn),-0.0427%,–
Nc1ccc([N+](=O)[O-])c(N)c1,-0.497%,–
CC(C)(C)NC(N)=O,0.019%,–
COC(=O)C1CC(=O)C(C(=O)OC)CC1=O (stereo not drawn),2.39% [at 3.72 µM],–
Oc1cn2c(n1)Nc1ccc(Cl)c(Cl)c1C2,–,inactive
CC1=CCC(C(C)C)=CC1,-0.201%,–
COCCOCCOCCOCCOCCO,0.0392%,–
O=C(c1ccc(O)cc1)c1ccc(O)c(O)c1O,-0.0678%,–
O=C1O[C@@H]2[C@@H](O)[C@H](O)O[C@@H]2[C@H]1O,–,inactive
CC(=O)c1sc(C)nc1C,0.0325%,–
CC(=O)Nc1ccc(S(=O)(=O)Nc2ccc([N+](=O)[O-])cc2)cc1,0.0245% [at 46 µM],–
CCOc1cc([N+](=O)[O-])c(OCC)cc1N1CCOCC1,0.0313%,–
